Read-out in test [1]: Human Leukocyte Antigen - DR isotype (HLADR), HLA-DRA (gene 3122)
Nature of the test: BSK_CASM3C_HLADR: BioMAP Diversity Plus: CASM3C Assay for Human Leukocyte Antigen - DR isotype (HLADR) Biomarker Activity (AID 2283043).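 Note: cell-surface HLA-DR protein level quantified by ELISA.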 Particulars: primary human coronary artery smooth muscle cells; actives raise or lower the signal.

Read-out in test [2]: Macrophage colony-stimulating factor (MCSF), CSF1 (gene 1435)
Description: BSK_CASM3C_MCSF: BioMAP Diversity Plus: CASM3C Assay for Macrophage colony-stimulating factor (MCSF) Biomarker Activity (AID 2283044).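 Note: M-CSF protein amount quantified by ELISA after 24 h exposure.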 The settings on record: primary human coronary artery smooth muscle cells; actives raise or lower the signal.

Read-out in test [3]: Low-density lipoprotein receptor (LDLR), LDLR (gene 3949)
Description: BSK_CASM3C_LDLR: BioMAP Diversity Plus: CASM3C Assay for Low-density lipoprotein receptor (LDLR) Biomarker Activity (AID 2283045).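 Note: LDLR protein level on the cell surface quantified by ELISA.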 The settings on record: primary human coronary artery smooth muscle cells; actives raise or lower the signal.

Read-out in test [4]: Monocyte Chemoattractant Protein-1 (MCP1), CCL2 (gene 6347)
Nature of the test: BSK_CASM3C_MCP1: BioMAP Diversity Plus: CASM3C Assay for Monocyte Chemoattractant Protein-1 (MCP1) Biomarker Activity (AID 2283046).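 Note: MCP-1 level quantified by ELISA 24 h after dosing.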 Particulars: primary human coronary artery smooth muscle cells; actives raise or lower the signal.

The nature of test [5]: BSK_CASM3C_Proliferation: Cell Proliferation Assessment in the BioMAP Diversity Plus: CASM3C Assay (AID 2283047).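 Note: sulforhodamine B total protein stain as relative cell number at 560 nm; sub-confluent cells exposed 48 h before staining; fitted both ways against DMSO so gain or loss of cell number.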 The settings on record: primary human coronary artery smooth muscle cells.
Read-out in test [6]: Monokine induced gamma interferon (MIG), CXCL9 (gene 4283)
Description: BSK_CASM3C_MIG: BioMAP Diversity Plus: CASM3C Assay for Monokine induced gamma interferon (MIG) Biomarker Activity (AID 2283048).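 Note: MIG protein level measured by ELISA.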 The settings on record: primary human coronary artery smooth muscle cells; actives raise or lower the signal.

Read-out in test [7]: serum amyloid A (SAA), SAA1 (gene 6288)
Description: BSK_CASM3C_SAA: BioMAP Diversity Plus: CASM3C Assay for serum amyloid A (SAA) Biomarker Activity (AID 2283049).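 Note: SAA protein level quantified by ELISA.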 Particulars: primary human coronary artery smooth muscle cells; actives raise or lower the signal.

Test [8] in a line: BSK_CASM3C_SRB: Viability Assessment in the BioMAP Diversity Plus: CASM3C Assay (AID 2283050).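 Note: total protein by SRB staining as cytotoxicity measure in parallel cultures; cells exposed to compound for 24 h.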 The settings on record: primary human coronary artery smooth muscle cells.
Read-out in test [9]: Thrombomodulin, THBD (gene 7056)
Nature of the test: BSK_CASM3C_Thrombomodulin: BioMAP Diversity Plus: CASM3C Assay for Thrombomodulin Biomarker Activity (AID 2283051).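 Note: thrombomodulin protein level measured by ELISA 24 h after dosing.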 The settings on record: primary human coronary artery smooth muscle cells; actives raise or lower the signal.

Read-out in test [10]: Tissue Factor, F3 (gene 2152)
Nature of the test: BSK_CASM3C_TissueFactor: BioMAP Diversity Plus: CASM3C Assay for Tissue Factor Biomarker Activity (AID 2283052).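 Note: cell surface tissue factor protein level read by ELISA.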 Particulars: primary human coronary artery smooth muscle cells; actives raise or lower the signal.

In PubChem BioAssay (EPA / NIEHS) one finds outcome and AC50 data, which are given here for 21 compounds.

Calls of active or inactive are those of the source. Rule for the calls: active = hit-call score of the fitted dose curve at least 0.9, where 1 is the maximum; inactive = score below 0.9.

Regarding `Cn1c(=O)c2c(ncn2C)n(C)c1=O`, the outcome in [1], in test [2], in [3], in test [4], in [5] and in [6] was inactive. Further, the result in test [7], in test [8], in [9] and in test [10] was inactive.
As to `CCCCC(CC)COC(=O)c1ccc(C(=O)OCC(CC)CCCC)cc1` (stereo not given), the result in test [1], in test [2], in [3], in test [4], in [5] and in test [6] was inactive. The outcome in test [7], in test [8], in test [9] and in test [10] was inactive.
`CC(C)CC(C)(O)C#CC(C)(O)CC(C)C` (stereo not given): the result in test [1], in test [2], in test [3], in [4], in test [5] and in [6] was inactive. Besides, the result in [7], in test [8], in test [9] and in [10] was inactive.
On to `C1=CCCC=CCCC=CCC1`, for which the result in [1], in [2], in test [3], in [4], in [5] and in test [6] was inactive. In addition, the result in test [7], in [8], in test [9] and in [10] was inactive.
Regarding `CC(C)=CCC/C(C)=C/CO`, the outcome in test [1], in [2], in test [3], in [4], in [5] and in [6] was inactive. Besides, the outcome in test [7], in test [8], in [9] and in test [10] was inactive.
As to `COC(=O)CC(=O)OC`, the outcome in test [1], in test [2], in [3], in test [4], in test [5] and in test [6] was inactive. Further, the result in test [7], in test [8], in [9] and in test [10] was inactive.
Regarding `CCNc1ccccc1`, the result in test [1], in test [2], in test [3], in [4], in test [5] and in [6] was inactive. Besides, the result in test [7], in test [8], in [9] and in test [10] was inactive.
Take `O=C1CCC(N2C(=O)c3ccccc3C2=O)C(=O)N1` (stereo not given): the result in [1], in test [2], in test [3], in test [4], in test [5] and in test [6] was inactive. Moreover, the result in [7], in test [8], in [9] and in [10] was inactive.
By AC50 is commonly meant the concentration giving half of the maximal activity seen. For `COc1cccc(-c2ccc(/C=C\CN3CCCCCC3)cc2Cl)c1`, the AC50 in test [1] is 29.5 µM (active); in test [2], 29.4 µM (active); in test [3] it was 4.74 µM (active); in [5] it was 29.8 µM (active); in test [7] it was 32 µM (active); in [8], 25 µM (active). The result in test [4], in [6], in test [9] and in test [10] was inactive.
Take `O=C(CCCCCCCCc1cccnc1)N1CCC(C=C(c2ccccc2)c2ccccc2)CC1`: the AC50 in test [1] is 35 µM (active); in test [2] it was 38 µM (active); in [3] it was 34.3 µM (active); in test [4] it was 38.2 µM (active); in test [5] it was 35.4 µM (active); in test [6] it was 38.3 µM (active). Further, the AC50 in test [7] was 37.5 µM (active); in [8], 39.1 µM (active). The outcome in test [9] and in [10] was inactive.
Regarding `O=C(O)CCN(C1(C(=O)NO)CCCC1)S(=O)(=O)c1ccc(Oc2ccc(F)cc2)cc1`, the result in test [1], in [2], in test [3], in test [4], in test [5] and in test [6] was inactive. For the same compound, the outcome in [7], in [8], in [9] and in [10] was inactive.
For `CC(C)CCCCCCCOC(=O)CCCCC(=O)OCCCCCCCC(C)C`, the result in test [1], in test [2], in test [3], in test [4], in [5] and in test [6] was inactive. The result in test [7], in [8], in test [9] and in test [10] was inactive.
Regarding `CCN(C(=O)c1cc(C)cc(OC[C@H](C)Nc2ccncc2)c1)C(C)C`, the result in test [1], in test [2], in test [3], in [4], in test [5] and in test [6] was inactive. Moreover, the result in test [7], in test [8], in [9] and in [10] was inactive.
As to `NC(=O)NO`, the result in test [1], in test [2], in test [3], in test [4], in test [5] and in [6] was inactive. In addition, the outcome in test [7], in test [8], in test [9] and in test [10] was inactive.
In the case of `CC(C)=CCC/C(C)=C\CO`, the result in [1], in test [2], in test [3], in test [4], in test [5] and in [6] was inactive. The outcome in test [7], in [8], in test [9] and in test [10] was inactive.
`CC[C@H]1OC(=O)[C@H](C)[C@@H](O[C@H]2C[C@@](C)(OC)[C@@H](O)[C@H](C)O2)[C@H](C)[C@@H](O[C@@H]2O[C@H](C)C[C@H](N(C)C)[C@H]2O)[C@](C)(O)C[C@@H](C)C(=O)[C@H](C)[C@@H](O)[C@]1(C)O`: the outcome in test [1], in [2], in test [3], in [4], in test [5] and in [6] was inactive. Further, the outcome in test [7], in test [8], in test [9] and in test [10] was inactive.
`CCn1nc(Cc2ccccc2)cc1C1CCN(C[C@H]2C[C@H](N(C)[C@@H](C(=O)O)C(C)C)C[C@@H]2c2cccc(F)c2)CC1`: the outcome in test [1], in [2], in test [3], in [4], in test [5] and in test [6] was inactive. Further, the result in [7], in [8], in [9] and in [10] was inactive.
On to `O=C(O)CC(O)C(=O)O` (stereo not given), for which the outcome in [1], in test [2], in [3], in test [4], in [5] and in [6] was inactive. In addition, the outcome in test [7], in test [8], in test [9] and in [10] was inactive.
`CC1=CC(=O)CC(C)(C)C1`: the outcome in test [1], in test [2], in test [3], in test [4], in test [5] and in test [6] was inactive. For the same compound, the outcome in test [7], in test [8], in test [9] and in test [10] was inactive.
With `O=C(O)c1cc(N=Nc2ccc(S(=O)(=O)Nc3ccccn3)cc2)ccc1O`, the outcome in [1], in test [2], in test [3], in [4], in test [6] and in test [7] was inactive. In addition, the result in [8], in [9] and in [10] was inactive. The AC50 in test [5] was 14.5 µM (active).
Consider `CCCCCCCCCCCCc1ccccc1`, for which the outcome in test [1], in [2], in test [3], in test [4], in test [5] and in test [6] was inactive. Further, the outcome in [7], in [8], in [9] and in [10] was inactive.
